Compounds with a hit are over-represented: about 1.6% of the library has one in this group of screens.
KCNQ2 pot: potentiators of rat KCNQ2 potassium channel | AID 2239, 2010 | 0.54% of 310,000 active | CHO-K1 KCNQ2, FluxOR thallium flux fluorescence; stronger effect = higher value | B-score at 10 µM | Potassium voltage-gated channel subfamily KQT member 2 (Rattus norvegicus), O88943;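 active means fluorescence ratio B-score at least 3 SD of library B-scores, with initial fluorescence B-score within 3 of them, cut at about 5.3 in these data; same plate scores as AID 2156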;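 further: B-score of peak minus minimum over baseline fluorescence ratio after K+ and Tl+ stimulus; positive B-score means potentiation of KCNQ2 with more thallium influx and brighter signal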
KCNQ2 block: rat KCNQ2 potassium channel inhibitors, primary screen, cell-based, CHO-K1, FluxOR thallium flux, B-score | Potassium voltage-gated channel subfamily KQT member 2 (Rattus norvegicus), O88943 | 20 min; stronger effect = lower value | B-score at 10 µM | 1.1% of 310,000 active | AID 2156, 2009;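 active means fluorescence ratio B-score at most minus 3 library SDs, with starting brightness B-score within 2 library SDs, cut at about -5.5 in these data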
Kir21 conf inh: mouse Kir2.1 channel blockers, retest, confirmation, cell-based, FluxOR thallium flux, duplicate. shares compounds with KCNQ2 pot. 41% of 2,300 active. Kir2.1-expressing cells, FluxOR thallium flux fluorescence; stronger effect = lower value. Tl flux remaining, % of negative control (stronger effect = lower value), % at 10 µM. AID 2032, 2009;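 active means Primary-screen hit whose thallium flux fell at least 3 control SD below untreated wells in both duplicates, with normal baseline fluorescence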;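 further: 0% = blank wells without stimulus and 100% = stimulated no-compound controls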
Target sequence (P35561 whole entry, looked up): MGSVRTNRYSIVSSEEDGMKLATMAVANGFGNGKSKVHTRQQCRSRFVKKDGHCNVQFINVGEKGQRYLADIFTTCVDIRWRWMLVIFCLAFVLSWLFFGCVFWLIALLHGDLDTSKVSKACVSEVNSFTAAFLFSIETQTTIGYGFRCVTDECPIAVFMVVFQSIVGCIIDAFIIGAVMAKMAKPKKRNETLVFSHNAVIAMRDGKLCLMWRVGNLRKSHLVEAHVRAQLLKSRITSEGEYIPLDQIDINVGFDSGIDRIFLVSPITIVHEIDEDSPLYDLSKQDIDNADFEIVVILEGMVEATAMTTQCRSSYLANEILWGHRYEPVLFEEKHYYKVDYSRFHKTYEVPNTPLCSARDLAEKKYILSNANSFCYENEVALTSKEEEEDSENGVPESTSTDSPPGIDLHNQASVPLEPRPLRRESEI
HEK293 ctr: parental HEK293 activity in Kir2.1 inhibitor counter-screen; shares compounds with KCNQ2 pot; parental HEK293 cells, FluxOR thallium flux fluorescence; 0% = unstimulated blank wells; FluxOR signal as % of negative control (100 = no effect), % at 10 µM; 19% of 2,300 active; AID 2105;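 active means dye signal at least 3 control SD above or below untreated wells in both duplicates, raw fluorescence within 3, either direction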;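 further: percent is based on the flux ratio of peak minus minimum fluorescence over baseline F0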
CHO-K1 ctr: nonspecific thallium flux increase in parental CHO-K1, confirmation, counter-screen for KCNQ2 potentiator project, cell-based, FluxOR thallium flux, duplicate | shares compounds with KCNQ2 pot | parental CHO-K1 cells, FluxOR thallium flux fluorescence; zero = vehicle mean+3SD, 100% = vehicle-minus-blank window | activity increase over 3SD of controls, % at 10 µM | 43% of 1,200 active | AID 2282, 2010;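 active means signal rise of at least 3 SD above the untreated control mean, in both duplicate wells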;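 further: counter screen of KCNQ2 potentiator hits so any rise reflects channel-independent effects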
KCNQ1 sel pot: human KCNQ1 channel potentiation off-target, confirmation, selectivity assay for KCNQ2 potentiator project, cell-based, CHO, FluxOR thallium flux; shares compounds with KCNQ2 pot; CHO KCNQ1 stable, FluxOR thallium flux fluorescence; beyond 3SD, as % of vehicle-control signal; activation over 3SD threshold, % at 10 µM; 28% of 1,200 active; AID 2283, 2010;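 active means fluorescence ratio rise of at least 3 SD of vehicle wells above their mean, in both replicate wells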;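 further: 0% = vehicle mean plus 3 SD and 100% = vehicle minus unstimulated blank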
KCNQ2 pot conf: rat KCNQ2 channel potentiators, confirmation, cell-based, CHO, FluxOR thallium flux, duplicate; 68% of 1,200 active; potentiation, less the hit threshold, % at 10 µM; shares compounds with KCNQ2 pot; CHO-KCNQ2 cells, FluxOR thallium flux fluorescence;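 active means fluorescence ratio rising 3 SD or more over the vehicle control mean in both replicates, plus primary screen hit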;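 further: peak minus minimum thallium fluorescence divided by baseline after K/Tl stimulus; 0% = vehicle mean plus 3 SD and 100% = vehicle minus unstimulated blank difference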
Kir2-1 sel: mouse Kir2.1 channel activation off-target, confirmation, selectivity assay for KCNQ2 potentiator project, cell-based, HEK293, FluxOR thallium flux; shares compounds with KCNQ2 pot; HEK293 Kir2.1, FluxOR thallium flux fluorescence; activity over 3SD threshold, % at 10 µM; 2% of 1,200 active; AID 2345, 2010;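 active means fluorescence ratio rise of at least 3 SD above the vehicle-control mean, seen in both replicates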;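 further: 0% = vehicle mean plus 3 SD and 100% = vehicle minus no-stimulus blank window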
KCNQ2 W236L pot: potentiators of retigabine-insensitive KCNQ2 W236L, mechanism study for KCNQ2 potentiator project, cell-based, rat KCNQ2 W236L, CHO, automated patch clamp | shares compounds with KCNQ2 pot | automated patch clamp current | current increase over 3SD of negative controls (%), stronger effect = higher value, % at 25 µM | 10% of 940 active;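 active means current increase at least 3 SD of the untreated controls above them in both duplicate recordings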
The depositor's hits bear a star; i = inactive; nt = no result shown.

SMILES	KCNQ2 pot	KCNQ2 block	Kir21 conf inh	HEK293 ctr	others
COc1ccc(CN2C(=O)c3ccccc3C2C(=O)NC2CCC(C)CC2)c(OC)c1 (centres undefined)	nt	i	nt	nt
Cc1nc(CCNC(=O)CC2C(=O)NCCN2CC(C)C)nc2c1CCC2 (centres undefined)	0.92	i	nt	nt
O=c1c2ccc(Cl)cc2nc(-c2ccc([N+](=O)[O-])cc2)n1O	13.6*	i	i	303.5%*	CHO-K1 ctr=5.3*;KCNQ1 sel pot=-13.8;KCNQ2 pot conf=41.6*;Kir2-1 sel=-13.2;KCNQ2 W236L pot=i
c1ccc2c(SCc3cn4ccccc4n3)nncc2c1	2.11	i	nt	nt
C=CCn1c(SCC(=O)N2CCOCC2)nc2sc3c(c2c1=O)CCCC3	2.48	i	nt	nt
O=c1c2cc(Br)ccc2nc(-c2ccc([N+](=O)[O-])cc2)n1O	9.81*	i	i	383.0%*	CHO-K1 ctr=-3.7;KCNQ1 sel pot=64.6*;KCNQ2 pot conf=50.6*;Kir2-1 sel=-19.3;KCNQ2 W236L pot=i
Oc1ccccc1N=Nc1ccccc1O	7.9*	i	i	i	CHO-K1 ctr=-11.3;KCNQ1 sel pot=-9.8;KCNQ2 pot conf=-22.8;Kir2-1 sel=-32.1
O=C(COc1ccc(Cl)cc1Cl)OCC(=O)N1CCCc2ccccc21	0.48	i	nt	nt
CC(=O)C(Cc1ccccc1)(Cc1ccccc1)C(C)=O	0.24	i	nt	nt
Cc1cc(C(=O)NNC(=O)c2ccc(C(F)(F)F)cc2)no1	1.75	i	nt	nt
COc1ccccc1OCCNS(=O)(=O)c1ccc2oc3ccccc3c2c1	nt	i	nt	nt
C[C@@H]1CC=C[C@H]2[C@H]1C(=O)N(Cc1ccccc1)[C@H]2c1ccc(C(F)(F)F)cc1	nt	i	nt	nt
CN(C)S(=O)(=O)c1ccc(N2CCCC2)c(C(=O)NNC(=O)COc2ccccc2Cl)c1	nt	i	nt	nt
O=C(/C(=C\c1ccccc1)c1nc2ccccc2[nH]1)c1ccc(Cl)cc1	0.99	i	nt	nt
CC(=O)NC(CC(=O)N(C)Cc1cccc(Cl)c1Cl)c1ccccc1 (centres undefined)	nt	i	nt	nt
CCN(CC1COc2ccccc2O1)C(=O)c1ccc(Cl)c(S(=O)(=O)N2CC(C)OC(C)C2)c1 (centres undefined)	nt	i	nt	nt
Clc1cccc(-c2ccc(CNCCCN3CCOCC3)o2)c1	0.92	i	nt	nt
Cc1ccc(CNC(=O)Nc2ccc(C)cc2)cc1	2.51	i	nt	nt
CCc1nn(C(C)C(=O)N2CCN(Cc3ccccc3)CC2)c(=O)c2cc3occc3n12 (centres undefined)	nt	i	nt	nt
CC(=O)c1ccc(S(=O)(=O)N(C)C(C)CCc2ccco2)cc1 (centres undefined)	0.34	i	nt	nt
CCOC(=O)c1ccc(S(=O)(=O)Nc2ccc(N3CCOCC3)cc2)cc1	nt	i	nt	nt
CCOC(=O)c1cc2c(=O)n3ccccc3nc2n(CCCOC)c1=NC(=O)c1ccncc1	8.61*	i	i	i	CHO-K1 ctr=-10.1;KCNQ1 sel pot=-13.2;KCNQ2 pot conf=-27.5;Kir2-1 sel=-33.9
Nc1ccccc1Oc1c(F)c(F)c(Oc2ccccc2N)c(F)c1F	0.82	i	nt	nt
O=S(=O)(c1ccc(Cl)cc1)N1CCSC1c1ccco1 (centres undefined)	nt	i	65.5%*	i
COc1cccc(-c2nnc(Nc3nc4c(F)cccc4s3)o2)c1	9.74*	i	i	234.5%*	CHO-K1 ctr=-7.0;KCNQ1 sel pot=36.6*;KCNQ2 pot conf=28.7*;Kir2-1 sel=-21.6;KCNQ2 W236L pot=i
SMILES	KCNQ2 pot	KCNQ2 block	Kir21 conf inh	HEK293 ctr	others
Cc1nn(C(C)C(=O)NC2CCCCC2)c(=O)c2nn(-c3ccccc3)c(C)c12 (centres undefined)	nt	i	nt	nt
OC1CCCN(Cc2ccc3ccc4cccc5ccc2c3c45)C1 (centres undefined)	nt	i	48.0%*	i
COc1cccc(CC(=O)Nc2ccccc2N2CCCC2)c1	6.14*	i	49.5%*	i	CHO-K1 ctr=-9.4;KCNQ1 sel pot=18.3*;KCNQ2 pot conf=17.4*;Kir2-1 sel=-91.8;KCNQ2 W236L pot=i
O=C(c1ccccc1)N1N=C(c2ccccc2O)CC1c1ccccc1 (centres undefined)	nt	i	nt	nt
C[C@@H](C(=O)NCC1CC1)[C@@H]1C[C@@]1(C)[C@@H](NC(=O)OCc1ccccc1)c1ccccc1	nt	i	nt	nt
CCOc1cccc(CN(C)CC2CCCN(CCc3ccc(Cl)cc3)C2)c1O (centres undefined)	nt	i	48.0%*	i
CCOC(=O)c1n[nH]n2c1nc(=S)c1ccccc12	8.17*	i	i	391.0%*	CHO-K1 ctr=-24.1;KCNQ1 sel pot=-13.1;KCNQ2 pot conf=43.1*;Kir2-1 sel=1.3*;KCNQ2 W236L pot=i
O=C(NCCCc1ccccc1)c1cc(COc2ccc(F)cc2Cl)on1	nt	i	nt	nt
CC(C)(C)OC(=O)N1CCC[C@H]1c1nnc(SCc2cccc(Cl)c2)o1	nt	i	54.0%*	i
COc1ccc(OC)c(NC(=O)Nc2c(O)ccc3ccccc23)c1	7.77*	i	nt	nt	CHO-K1 ctr=-21.3;KCNQ1 sel pot=-39.8;KCNQ2 pot conf=-11.4;Kir2-1 sel=-71.8
CCN(CC)CCn1c(=N)n(CC(O)COc2cccc(C)c2)c2ccccc21 (centres undefined)	nt	i	56.0%*	i
O=S(=O)(Nc1ccccc1N1CCOCC1)c1ccc(F)c(Cl)c1	nt	i	46.0%*	i
COc1cc(CN(C)CCc2ccccc2)ccc1OCc1ccccc1	nt	i	16.5%*	i
O=C(NC(=S)Nn1cnnc1)c1cccc(Br)c1	2.4	i	nt	nt
O=C(NCc1ccc2c(c1)CCO2)Nc1cccc(C(F)(F)F)c1	7.06*	i	i	i	CHO-K1 ctr=3.1*;KCNQ1 sel pot=19.5*;KCNQ2 pot conf=25.1*;Kir2-1 sel=-43.9;KCNQ2 W236L pot=i
O=C(COC(=O)C1=COCCO1)NC1CCCCCCC1	nt	i	nt	nt
O=S(=O)(c1ccc(F)cc1)N1CCCc2ccccc21	nt	i	71.0%*	i
CC(Oc1ccc2c(c1)oc(=O)c1ccccc12)C(=O)NC(Cc1c[nH]c2ccc(O)cc12)C(=O)O (centres undefined)	0.04	i	nt	nt
COc1ccccc1OCC(O)Cn1nc(C)cc1C (centres undefined)	nt	i	nt	nt
CCN(CC)c1ccc(NC(=O)c2ccco2)c(C)c1	2.94	i	nt	nt
Cc1c(CCOC(=O)c2ccccc2)sc[n+]1CC(=O)c1ccc(Br)cc1	nt	i	nt	nt
CC(C)(C)OC(=O)NCCCCCc1nnc(SCc2ccc(F)cc2)o1	nt	i	nt	nt

Compound activity as filed in PubChem BioAssay.
